These results are taken from PubChem BioAssay.

Test [1] is described as follows: rapamycin-like changes in RPL19A-GFP expression – cell-based, S. cerevisiae, multiplex flow cytometry, primary screen (AID 1862; in the data active means percent of DMSO control GFP below about 86%;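 further: lower values mimic rapamycin by blocking the RPL19A rise seen in DMSO cells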). To be noted: S. cerevisiae RPL19A-GFP strain, flow cytometry fluorescence, 3 h; at 10 µM; stronger effect = lower value.
The nature of test [2]: TOR pathway GLN3 branch reporter MEP2-GFP changes – S. cerevisiae, multiplex flow cytometry, primary screen (AID 1867;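 active means GFP response, as percent of the DMSO control, above the screen-wide mean plus 3 SD, about 139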;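 further: median GFP channel fluorescence of barcode-gated MEP2-GFP cells measured by flow cytometry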). To be noted: S. cerevisiae MEP2-GFP strain, 3 h, at 10 µM, stronger effect = higher value, 100% means same as DMSO wells.
The nature of test [3]: TOR pathway RTG branch CIT2 reporter changes – S. cerevisiae, GFP fusion, multiplex flow cytometry, primary screen (AID 1870;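 active means percent response above a set limit, the screen-wide mean plus 3 SD, cut at about 130% in these data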;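 further: barcoded CIT2-GFP strain pooled with four other GFP strains with rapamycin as positive control; median GFP fluorescence per well over plate mean of DMSO wells so 100% = DMSO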). To be noted: S. cerevisiae CIT2-GFP expression, 3 h, at 10 µM, stronger effect = higher value.
Test [4] in a line: TOR pathway LAP4-GFP level changes – S. cerevisiae, multiplex flow cytometry, primary screen (AID 1873;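 active means GFP signal, as percent of the solvent control, above the screen mean plus 3 SD, about 149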). To be noted: S. cerevisiae LAP4-GFP expression, 3 h, at 10 µM, stronger effect = higher value. (In flow cytometry, cells or beads pass a laser one at a time.)
Test [5] in a line: reduced mouse 2C T cell binding to pMHC/ICAM-1 vesicles – MLPCN validation set, flow cytometry, LFA-1/ICAM-1 modulator project, pilot screen (AID 2523;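 active means response below a set limit, under 55% cells CD8-positive and vesicle-bound, and CD8 cells' 90th-percentile brightness under 279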;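 on vesicle binding response: mean PE anti-B7-1 fluorescence of CD8+ cells relative to row control; 100% = QL9-loaded vesicles with DMSO vehicle in the same plate row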). The note with it: 2C mouse CD8+ T cells, at 7 µM, stronger effect = lower value; double positive events: measured here: CD8+/vesicle+ event percentage.
Test [6] deals with Integrin beta-1 (Homo sapiens) + Integrin alpha-4 (Homo sapiens) (UniProt P13612+P05556). The experiment in a line: alpha4beta1 integrin LIBS antibody binding reduction – U937 cells, HUTS-21 mAb, flow cytometry, validation set, VLA-4 allosteric modulator project, pilot screen (AID 2674;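 active means inhibition above 50%, about 3 SD of the validation set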;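 further: antibody binding induced by the VLA-4 ligand LDV present at three times its Kd; 0% = LDV ligand with antibody and no compound and 100% = antibody without LDV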). To be noted: HUTS-21 LIBS mAb binding, at 6.7 µM, stronger effect = higher value, binding induced by LDV ligand.

A short description of test [7]: calorie-restriction mimetic ROS inhibitors, yeast – validation compound set, pilot screen (AID 2706;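 active means superoxide response below 65% of plate, a cut near 3 SD across the whole screen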;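 further: yeast exposed to compound for one week at 30 degrees C before staining; 100% = mean of all compound wells on the same plate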). To be noted: S. cerevisiae aging, superoxide DHE fluorescence; at 10 µM, stronger effect = lower value.
Test [8] deals with Beta-adrenergic receptor kinase 1 (Homo sapiens) (UniProt P25098). The test can be described thus: GRK2 binders displacing RNA aptamer, biochemical, validation, human GRK2, bead flow cytometry (AID 488806;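 active means aptamer binding inhibition above 30%, about 3 SD of noise from non-fluorescent compounds; inactive means inhibition at or below 30%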). To be noted: bead-bound GRK2, FAM-aptamer displacement, at 10 µM, stronger effect = higher value.
Test [9] addresses Beta-2 adrenergic receptor (Homo sapiens) (UniProt P07550). The test can be described thus: agonist-induced loss of surface beta2AR – cell-based, FAP fluorogen, flow cytometry, validation set, pilot screen (AID 504459;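 active means percent response above 42, roughly 3 SD of non-fluorescent test compounds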;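 further: agonist-driven loss of surface beta2AR via internalization measured by FAP dye flow cytometry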). The note with it: Am2.2-beta2AR cells, at 10 µM, stronger effect = higher value.
Test [10] concerns the target AP-2 complex subunit beta (Homo sapiens) (UniProt P63010). The test can be described thus: beta-arrestin/AP2 interaction blockers – biochemical, validation set, GST-AP2 beads, flow cytometry, pilot screen (AID 504541;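 active means inhibition above 54%, about 3 SD of non-fluorescent compounds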;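 further: AP2 carries R879A mutation and is captured from E. coli lysate; bead-bound FITC arrestin peptide fluorescence measuring arrestin peptide binding to AP2; 0% = DMSO wells and 100% = excess unlabeled arrestin peptide control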). The note with it: FITC arrestin peptide, at 10 µM, stronger effect = higher value, AP2 beta2 appendage fragment, R879A mutant.
Test [11] in a line: cytosolic pH regulators acting via V-ATPase – S. cerevisiae, pHLuorin, HTS validation (AID 504600).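 Further: plate controls were DMSO for no effect and reference compound for full effect.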 To be noted: V-ATPase proton transport, at 10 µM, stronger effect = higher value.
For test [12], the system named is anti-desmoglein-3 scFv antibody binding to human DSG3. The experiment in a line: blockers of pathogenic pemphigus antibody–desmoglein-3 binding – biochemical, validation compound set, bead-based, flow cytometry, pilot screen (AID 588368;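 active means binding below the plate cutoff, the plate median minus 3 SD, with a reading above zero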;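 further: signal is the median channel fluorescence of bead-bound GFP antibody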). The note with it: Protein G beads, DSG3-Fc, scFv-GFP binding, at 10 µM, stronger effect = lower value.
The nature of test [13]: Nile Red efflux blockade in pump-expressing yeast – validation compound set, multiplex, phenotypic, pilot screen (AID 588506;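 active means efflux inhibition above 0.42, the validation set average plus 4 SD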;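 further: Nile Red retained in cells so higher fluorescence means more efflux inhibition; 0 = negative control wells and 1 = enniatin B 25 µM full block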). The note with it: S. cerevisiae pump-expressing triplex, Nile Red efflux flow cytometry; at 10 µM; stronger effect = higher value; the pumps come from Candida albicans.
Test [14] concerns the target ATP-binding cassette sub-family B member 6 (Homo sapiens) (UniProt Q9NP58). The experiment in a line: blockers of ABCB6-driven porphyrin uptake – K562-ABCB6 cells, flow cytometry, validation set, pilot screen (AID 588550;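 active means inhibition above the screen-wide mean plus 3 SD, about 51%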;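 further: 0% = DMSO wells and 100% = benzethonium chloride 70 µM positive control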). To be noted: K562-ABCB6 porphyrin accumulation, 1 h, at 10 µM, stronger effect = higher value.
Test [15] is described as follows: AML differentiation inducers, ER-HoxA9 marrow cells – cell-based, GFP/MAC1 double positive, flow cytometry, validation set, primary screen (AID 588685;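 active means differentiation response of at least 50%, scaled between solvent and reference control, from cells with both markers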;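 further: compound exposure lasts four days before antibody staining and flow analysis; 0% = DMSO wells and 100% = 5 µM fulvestrant positive control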). To be noted: stronger effect = higher value, normalized: vehicle 0, fulvestrant 100.
Test [16] in a line: hit retest on RPL19A-GFP reporter strain – cell-based, S. cerevisiae, flow cytometry, cherry picks, mother/daughter gates, confirmation (AID 2270;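 active means GFP response below 50% of the DMSO control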). To be noted: 3 h, at 10 µM, stronger effect = lower value, 100 = same GFP as DMSO wells.
The nature of test [17]: yeast TOR pathway reporter LAP4-GFP change – cell-based, cherry picks, flow cytometry, mother/daughter gates, confirmation (AID 2271;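 active means GFP response above 150% of the DMSO control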;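 further: ratio of sample to DMSO plate mean so 100% equals DMSO level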). To be noted: S. cerevisiae LAP4-GFP strain, 3 h, at 10 µM, stronger effect = higher value, 100 means same as DMSO control.
Test [18] is described as follows: TOR pathway reporter MEP2-GFP, retest of hits – S. cerevisiae, flow cytometry GFP, cherry picks, confirmation (AID 2272;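 active means GFP response above 150% of the DMSO control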;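 further: ratio of well signal to plate DMSO mean so 100% equals DMSO level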). To be noted: S. cerevisiae MEP2-GFP strain, 3 h, at 10 µM, stronger effect = higher value.
Test [19] can be described thus: TOR pathway CIT2 reporter hit retest – S. cerevisiae, GFP fusion, cherry picks, mother/daughter gates, confirmation (AID 2274;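 active means GFP response above 150% of the DMSO level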). To be noted: S. cerevisiae CIT2-GFP strain, flow cytometry, 3 h, at 10 µM, stronger effect = higher value.
Where [20] appears, read: measured here: daughter cell gate.
The mark [21] stands for this setting: measured here: mother cell gate.
The mark [22] stands for this setting: measured here: daughter cell gate response.
Setting [23] is: measured here: mother cell gate response.

SMILES strings stand for the structures. Results filed as inconclusive are left out. Activity calls are given as the source filed them. Unless noted, no stated cut-off is given here; in the data, active means response above about 15%; inactive means the rest.

Chain of Integrin beta-1 (Homo sapiens) + Integrin alpha-4 (Homo sapiens) (P05556 whole entry, looked up): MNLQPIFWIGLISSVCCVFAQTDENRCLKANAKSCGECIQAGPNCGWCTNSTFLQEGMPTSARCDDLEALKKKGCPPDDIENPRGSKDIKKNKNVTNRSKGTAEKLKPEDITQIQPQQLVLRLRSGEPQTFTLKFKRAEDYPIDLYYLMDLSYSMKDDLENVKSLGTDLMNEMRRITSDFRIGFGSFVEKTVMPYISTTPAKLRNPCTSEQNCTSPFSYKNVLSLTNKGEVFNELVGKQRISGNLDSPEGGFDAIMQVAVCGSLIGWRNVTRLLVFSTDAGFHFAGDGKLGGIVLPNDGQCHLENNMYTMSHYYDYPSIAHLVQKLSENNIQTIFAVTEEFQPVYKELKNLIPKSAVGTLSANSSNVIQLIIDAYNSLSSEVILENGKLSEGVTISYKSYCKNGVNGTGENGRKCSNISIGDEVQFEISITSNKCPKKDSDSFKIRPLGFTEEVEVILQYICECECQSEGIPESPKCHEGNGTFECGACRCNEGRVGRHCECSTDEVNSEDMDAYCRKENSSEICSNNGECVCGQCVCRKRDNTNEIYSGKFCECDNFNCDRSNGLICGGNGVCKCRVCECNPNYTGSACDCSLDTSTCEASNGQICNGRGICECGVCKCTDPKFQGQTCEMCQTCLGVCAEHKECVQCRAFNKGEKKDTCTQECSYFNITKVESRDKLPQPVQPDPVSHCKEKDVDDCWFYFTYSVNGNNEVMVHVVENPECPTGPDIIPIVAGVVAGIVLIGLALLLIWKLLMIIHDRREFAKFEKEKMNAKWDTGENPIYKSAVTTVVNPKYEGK
Chain of Integrin beta-1 (Homo sapiens) + Integrin alpha-4 (Homo sapiens) (P13612 whole entry, looked up): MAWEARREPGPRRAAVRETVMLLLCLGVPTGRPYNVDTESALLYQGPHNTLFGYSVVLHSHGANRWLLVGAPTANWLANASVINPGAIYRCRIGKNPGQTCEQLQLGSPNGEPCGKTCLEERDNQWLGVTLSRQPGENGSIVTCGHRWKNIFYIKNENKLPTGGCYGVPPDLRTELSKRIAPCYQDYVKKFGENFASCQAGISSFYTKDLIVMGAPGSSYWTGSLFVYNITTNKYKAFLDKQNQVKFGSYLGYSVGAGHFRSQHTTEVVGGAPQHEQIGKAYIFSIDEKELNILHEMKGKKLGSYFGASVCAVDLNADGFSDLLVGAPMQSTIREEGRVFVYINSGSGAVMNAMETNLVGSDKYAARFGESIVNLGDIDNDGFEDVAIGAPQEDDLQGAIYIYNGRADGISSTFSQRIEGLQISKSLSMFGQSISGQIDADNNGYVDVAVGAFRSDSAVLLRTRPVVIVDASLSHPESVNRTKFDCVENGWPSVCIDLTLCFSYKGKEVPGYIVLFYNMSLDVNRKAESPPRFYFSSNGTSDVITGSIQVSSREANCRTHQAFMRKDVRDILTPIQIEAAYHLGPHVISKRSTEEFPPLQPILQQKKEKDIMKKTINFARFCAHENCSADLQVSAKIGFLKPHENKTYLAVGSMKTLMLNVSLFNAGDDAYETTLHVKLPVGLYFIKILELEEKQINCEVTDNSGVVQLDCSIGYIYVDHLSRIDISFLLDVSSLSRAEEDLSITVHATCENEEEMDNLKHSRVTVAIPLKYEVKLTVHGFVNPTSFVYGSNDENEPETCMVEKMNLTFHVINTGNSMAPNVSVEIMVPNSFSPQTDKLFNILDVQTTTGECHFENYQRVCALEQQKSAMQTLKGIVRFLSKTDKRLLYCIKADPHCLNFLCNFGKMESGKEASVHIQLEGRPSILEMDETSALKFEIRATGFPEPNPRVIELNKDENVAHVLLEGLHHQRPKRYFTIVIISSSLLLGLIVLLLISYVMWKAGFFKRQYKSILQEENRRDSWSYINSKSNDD
Chain of ATP-binding cassette sub-family B member 6 (Homo sapiens) (Q9NP58 whole entry, looked up): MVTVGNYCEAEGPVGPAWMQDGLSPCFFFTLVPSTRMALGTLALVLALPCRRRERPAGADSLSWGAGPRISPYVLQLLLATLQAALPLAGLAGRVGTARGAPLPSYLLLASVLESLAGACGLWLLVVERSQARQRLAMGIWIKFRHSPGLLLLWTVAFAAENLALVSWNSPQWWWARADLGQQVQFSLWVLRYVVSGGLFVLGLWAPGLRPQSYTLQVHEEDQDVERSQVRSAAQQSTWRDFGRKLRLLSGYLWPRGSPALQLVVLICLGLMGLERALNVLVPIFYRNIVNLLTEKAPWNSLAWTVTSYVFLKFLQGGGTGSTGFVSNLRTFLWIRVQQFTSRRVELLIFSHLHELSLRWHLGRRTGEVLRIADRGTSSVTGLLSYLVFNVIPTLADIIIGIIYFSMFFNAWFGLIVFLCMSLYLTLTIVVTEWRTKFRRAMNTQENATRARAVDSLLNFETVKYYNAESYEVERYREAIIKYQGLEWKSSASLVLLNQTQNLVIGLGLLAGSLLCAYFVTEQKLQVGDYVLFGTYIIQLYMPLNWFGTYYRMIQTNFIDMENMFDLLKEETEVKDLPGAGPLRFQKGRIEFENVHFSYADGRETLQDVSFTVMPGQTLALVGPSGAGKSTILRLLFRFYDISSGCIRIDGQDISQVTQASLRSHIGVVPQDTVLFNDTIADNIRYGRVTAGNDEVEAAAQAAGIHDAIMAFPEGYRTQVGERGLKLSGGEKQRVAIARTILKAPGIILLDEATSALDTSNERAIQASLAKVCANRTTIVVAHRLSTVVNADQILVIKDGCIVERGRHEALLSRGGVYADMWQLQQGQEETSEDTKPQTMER
Chain of AP-2 complex subunit beta (Homo sapiens) (P63010 whole entry, looked up, the tested form may be a part, one chain of several): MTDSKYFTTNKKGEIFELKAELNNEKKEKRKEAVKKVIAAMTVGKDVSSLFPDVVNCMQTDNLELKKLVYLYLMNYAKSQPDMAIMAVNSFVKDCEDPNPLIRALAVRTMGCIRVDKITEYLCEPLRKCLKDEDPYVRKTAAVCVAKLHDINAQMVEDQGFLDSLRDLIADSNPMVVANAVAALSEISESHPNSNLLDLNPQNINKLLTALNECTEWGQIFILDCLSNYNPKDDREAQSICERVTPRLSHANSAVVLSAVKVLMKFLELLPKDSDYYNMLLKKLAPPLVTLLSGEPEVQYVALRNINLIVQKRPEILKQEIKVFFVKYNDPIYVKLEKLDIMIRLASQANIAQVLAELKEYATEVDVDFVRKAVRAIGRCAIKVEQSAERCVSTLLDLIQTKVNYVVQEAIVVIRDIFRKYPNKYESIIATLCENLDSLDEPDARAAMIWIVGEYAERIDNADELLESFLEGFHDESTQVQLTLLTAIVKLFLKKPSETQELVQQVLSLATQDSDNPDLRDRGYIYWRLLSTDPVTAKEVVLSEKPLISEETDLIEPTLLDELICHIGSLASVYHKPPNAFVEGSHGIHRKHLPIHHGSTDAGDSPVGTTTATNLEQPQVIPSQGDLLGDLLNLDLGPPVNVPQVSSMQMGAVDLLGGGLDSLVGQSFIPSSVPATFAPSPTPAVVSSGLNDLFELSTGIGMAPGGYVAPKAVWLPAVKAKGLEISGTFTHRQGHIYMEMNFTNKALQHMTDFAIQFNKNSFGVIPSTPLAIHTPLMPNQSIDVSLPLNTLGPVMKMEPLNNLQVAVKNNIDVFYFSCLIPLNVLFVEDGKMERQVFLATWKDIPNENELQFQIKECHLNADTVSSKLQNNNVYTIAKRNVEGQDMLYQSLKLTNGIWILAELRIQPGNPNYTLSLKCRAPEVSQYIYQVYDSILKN
Chain of Beta-2 adrenergic receptor (Homo sapiens) (P07550 whole entry, looked up): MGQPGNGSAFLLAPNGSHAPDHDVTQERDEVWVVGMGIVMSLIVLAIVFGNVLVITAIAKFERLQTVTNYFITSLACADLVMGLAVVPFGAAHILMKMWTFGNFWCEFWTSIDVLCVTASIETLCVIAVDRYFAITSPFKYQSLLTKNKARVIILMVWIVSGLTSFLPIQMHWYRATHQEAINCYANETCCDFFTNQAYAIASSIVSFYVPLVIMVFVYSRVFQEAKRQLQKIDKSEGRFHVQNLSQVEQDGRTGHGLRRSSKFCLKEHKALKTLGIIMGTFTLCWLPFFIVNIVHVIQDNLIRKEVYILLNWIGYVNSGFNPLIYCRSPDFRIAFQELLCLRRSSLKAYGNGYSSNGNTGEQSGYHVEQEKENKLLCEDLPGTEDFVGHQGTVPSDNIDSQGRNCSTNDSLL
Chain of Beta-adrenergic receptor kinase 1 (Homo sapiens) (P25098 whole entry, looked up): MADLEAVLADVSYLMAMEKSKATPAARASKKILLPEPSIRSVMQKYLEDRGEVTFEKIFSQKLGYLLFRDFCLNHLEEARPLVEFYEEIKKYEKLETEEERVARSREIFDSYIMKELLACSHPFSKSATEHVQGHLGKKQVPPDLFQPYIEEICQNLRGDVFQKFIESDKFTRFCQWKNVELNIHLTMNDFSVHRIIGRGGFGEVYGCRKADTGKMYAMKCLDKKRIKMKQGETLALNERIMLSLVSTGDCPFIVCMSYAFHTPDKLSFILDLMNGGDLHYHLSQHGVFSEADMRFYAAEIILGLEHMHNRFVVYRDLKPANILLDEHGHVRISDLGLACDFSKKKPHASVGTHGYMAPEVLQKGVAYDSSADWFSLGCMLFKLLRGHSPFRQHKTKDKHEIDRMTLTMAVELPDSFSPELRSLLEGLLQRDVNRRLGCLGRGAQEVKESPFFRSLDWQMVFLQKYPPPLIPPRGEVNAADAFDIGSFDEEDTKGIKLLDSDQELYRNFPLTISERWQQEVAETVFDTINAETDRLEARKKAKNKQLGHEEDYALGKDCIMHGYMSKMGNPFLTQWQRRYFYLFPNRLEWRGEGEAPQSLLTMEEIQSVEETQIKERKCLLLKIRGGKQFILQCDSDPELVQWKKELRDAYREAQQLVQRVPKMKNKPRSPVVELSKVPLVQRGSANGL

One may read the inhibition as the change of the read-out against control, counted positive when it falls. Take `COc1cc2c(cc1OC)C(Cc1ccc(O)cc1)N(C)CC2` (centres undefined): the percent of DMSO control GFP in test [1] was 99% (inactive). Moreover, the GFP response vs DMSO is 127% (inactive) in [2] and 80.9% (inactive) in [4]. The percent response of DMSO control in test [3] is 108% (inactive). Besides, the double positive events in [5] came to 56%. Also, the vesicle binding response in test [5] was 289% (inactive). The inhibition in test [6] is 8.4% (inactive); in test [10], 2.93% (inactive); in test [14], 8% (inactive). In test [7], the superoxide response (% of plate) is 104% (inactive). Also, in test [8], the aptamer binding inhibition is 4% (inactive). In addition, the response in [9] is -6.53% (inactive); in test [11], 0.76% (inactive). For the same molecule, the binding (% of control) in [12] was 108% (inactive). Besides, the efflux inhibition (fraction of control) in test [13] is 0.27 (inactive). Also, the differentiation response in test [15] is 2.46% (inactive).

`C[C@]12CCC(=O)C=C1CC[C@@H]1[C@@H]2C(=O)C[C@@]2(C)[C@H]1CC[C@]2(O)C(=O)CO`: the percent of DMSO control GFP in [1] was 89.8% (inactive). Also, the GFP response vs DMSO in test [2] is 125% (inactive); in test [4], 88% (inactive); in [16], 97% (inactive); in test [16] (setting [20]), 97.3%; in test [16] (setting [21]), 98.1%; in [18] it was 102% (inactive). In [3], the percent response of DMSO control was 108% (inactive). Besides, the GFP response relative to DMSO in test [17] was 96.5% (inactive); in [17] (setting [22]), 99.3%; in test [17] (setting [23]), 94.6%. In addition, the GFP response, % of DMSO in test [19] is 99.3% (inactive); in [19] (setting [20]), 100%; in test [19] (setting [21]) it was 99.1%. In addition, the double positive events in [5] is 61.9%. Besides, the vesicle binding response in [5] is 136% (inactive). Further, the figures for the inhibition in test [6], in test [10] and in test [14] were 14.2% (inactive), -9.52% (inactive) and 14% (inactive), respectively. Further, the superoxide response (% of plate) in test [7] is 94.9% (inactive). For the same molecule, the aptamer binding inhibition in test [8] was 4% (inactive). Also, the response in test [9] is -5.55% (inactive); in test [11], 1.03% (inactive). For the same molecule, the binding (% of control) in test [12] was 101% (inactive). Besides, in test [13], the efflux inhibition (fraction of control) is 0.3 (inactive). In addition, the differentiation response in test [15] was 14.7% (inactive).

For `CC(=O)[C@@]1(O)CC[C@H]2[C@@H]3CCC4=CC(=O)CC[C@]4(C)[C@H]3CC[C@@]21C`, the percent of DMSO control GFP in test [1] is 92.2% (inactive). Further, the GFP response vs DMSO was 130% (inactive) in test [2]; 97.4% (inactive) in [4]; 104% (inactive) in [16]; 99.5% in test [16] (setting [20]); 105% in [16] (setting [21]); 97.8% (inactive) in test [18]. The percent response of DMSO control in test [3] is 139% (active). The GFP response relative to DMSO is 95% (inactive) in test [17], 94.1% in test [17] (setting [22]) and 97.2% in test [17] (setting [23]). Moreover, the results for the GFP response, % of DMSO in test [19], in test [19] (setting [20]) and in [19] (setting [21]) were 100% (inactive), 99.7% and 101%, respectively. The molecule further displayed a double positive events in test [5] of 53.6%. Moreover, in test [5], the vesicle binding response was 216% (inactive). The inhibition was -13.9% (inactive) in [6], 42.9% (inactive) in test [10] and 2% (inactive) in [14]. For the same molecule, the superoxide response (% of plate) in test [7] was 104% (inactive). The aptamer binding inhibition in test [8] was -15% (inactive). Besides, the response in test [9] was -16.3% (inactive); in test [11], -8.27% (inactive). For the same molecule, in test [12], the binding (% of control) was 217% (inactive). In addition, the efflux inhibition (fraction of control) in test [13] is 0.27 (inactive). The differentiation response in test [15] was 40.1% (inactive).

For `CC(NCCC(c1ccccc1)c1ccccc1)c1ccccc1` (centres undefined), in test [1], the percent of DMSO control GFP was 92.6% (inactive). The results for the GFP response vs DMSO in [2] and in test [4] were 122% (inactive) and 68.8% (inactive), respectively. Also, in test [3], the percent response of DMSO control was 111% (inactive). Moreover, in test [5], the double positive events stood at 64.4%. The vesicle binding response in test [5] is 167% (inactive). Also, the inhibition in test [6] was 6.46% (inactive); in test [10], 0.65% (inactive); in [14], 9% (inactive). Also, the superoxide response (% of plate) in test [7] is 95.5% (inactive). The aptamer binding inhibition in [8] was -3% (inactive). For the same molecule, the values for the response in test [9] and in test [11] were 24.3% (inactive) and 13.1% (inactive), respectively. Also, the binding (% of control) in test [12] was 116% (inactive). Also, the efflux inhibition (fraction of control) in test [13] was 0.19 (inactive). The differentiation response in test [15] is -0.82% (inactive).
